{
  "source": "PubChem BioAssay AID2845",
  "about": "(The Scripps Research Institute Molecular Screening Center, 2010)",
  "note": "About 2,000 (87%) of roughly 2,300 compounds were called active. Cut-off read from the data, not from the text of the source: active = activation above about 49%; inactive = the rest. So high a share suggests a set chosen from earlier hits. Only a sample is shown.",
  "data": [
    {"target": "Aryl hydrocarbon receptor (Homo sapiens) (UniProt P35869)", "sequence (P35869 whole entry, looked up)": "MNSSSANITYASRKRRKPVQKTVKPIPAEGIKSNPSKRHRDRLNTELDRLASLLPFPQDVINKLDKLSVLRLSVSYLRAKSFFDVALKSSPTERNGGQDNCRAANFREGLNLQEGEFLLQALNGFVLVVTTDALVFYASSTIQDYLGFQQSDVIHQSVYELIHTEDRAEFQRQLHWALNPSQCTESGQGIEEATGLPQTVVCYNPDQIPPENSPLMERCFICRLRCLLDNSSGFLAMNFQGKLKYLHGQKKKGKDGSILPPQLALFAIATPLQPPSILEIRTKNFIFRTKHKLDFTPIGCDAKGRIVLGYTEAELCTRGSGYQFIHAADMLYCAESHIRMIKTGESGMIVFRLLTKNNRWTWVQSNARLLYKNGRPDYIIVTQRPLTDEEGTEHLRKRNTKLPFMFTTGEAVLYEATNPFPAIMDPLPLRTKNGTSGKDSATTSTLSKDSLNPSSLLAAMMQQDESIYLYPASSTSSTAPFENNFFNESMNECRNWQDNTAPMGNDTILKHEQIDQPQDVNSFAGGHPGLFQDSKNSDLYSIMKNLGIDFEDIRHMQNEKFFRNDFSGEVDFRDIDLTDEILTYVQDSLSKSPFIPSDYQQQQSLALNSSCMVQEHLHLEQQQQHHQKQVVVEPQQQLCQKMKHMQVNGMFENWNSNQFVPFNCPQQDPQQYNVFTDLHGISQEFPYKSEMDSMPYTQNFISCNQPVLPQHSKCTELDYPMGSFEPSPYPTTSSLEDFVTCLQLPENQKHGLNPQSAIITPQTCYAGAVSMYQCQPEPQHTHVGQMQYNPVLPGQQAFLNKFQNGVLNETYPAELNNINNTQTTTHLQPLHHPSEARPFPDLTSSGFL", "assay": "activators of human aryl hydrocarbon receptor reporter – cell-based, luminescence, luciferase reporter, confirmation (AID 2845);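 note: HepG2 hepatoma cells carrying a DRE-driven firefly luciferase reporter; 0% = vehicle wells and 100% = reference agonist wells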", "settings": "human cells, AHR-responsive luciferase reporter, at 9 µM, hits give high values", "values": [
      {"smiles": "COc1ccc(NC(=O)c2ccco2)cc1NC(=O)c1ccc(C#N)cc1F", "activation": "71.7% (active)"},
      {"smiles": "NC(=O)Nc1ccccc1C(=O)NCCc1ccccc1", "activation": "106% (active)"},
      {"smiles": "NS(=O)(=O)c1ccc(-c2ccc(/C=C3\\SC(=O)NC3=O)o2)cc1", "activation": "116% (active)"},
      {"smiles": "O=C(Nc1ccc(-c2csc(Nc3cccc(C(F)(F)F)c3)n2)cc1)c1cccc(C(F)(F)F)c1", "activation": "4.55% (inactive)"},
      {"smiles": "Cc1nn(Cc2ccc(Cl)cc2)c(Cl)c1/C=N/NC(=O)c1cccnc1", "activation": "74.2% (active)"},
      {"smiles": "CCC(=O)NC(=S)Nc1ccc(NC(=O)c2ccco2)c(Cl)c1", "activation": "82% (active)"},
      {"smiles": "Cc1cc(O)c(C(=O)/C=C/c2c(F)c(F)c(F)c(F)c2F)c(=O)o1", "activation": "69.7% (active)"},
      {"smiles": "COc1cc(/C=N/N=C(\\N)c2nonc2N)cc(OC)c1OC", "activation": "101% (active)"},
      {"smiles": "COc1cc(CNCc2ccc3c(c2)OCO3)c([N+](=O)[O-])cc1OC", "activation": "87.3% (active)"},
      {"smiles": "CCn1c2ccccc2c2cc(NC(=O)C/C(C)=N/NC(=O)c3ccccc3N)ccc21", "activation": "61.5% (active)"},
      {"smiles": "Nc1[nH][nH]c(=O)c1N=Nc1ccc2c(c1)OCO2", "activation": "74.9% (active)"},
      {"smiles": "O=C(Nc1ccc(C2CC2(Cl)Cl)cc1)c1cccc([N+](=O)[O-])c1", "note": "(stereo not given)", "activation": "96.2% (active)"},
      {"smiles": "Cc1noc(C)c1/C=N/Nc1ccc2ccccc2n1", "activation": "176% (active)"},
      {"smiles": "Brc1ccc(C2CC(c3ccccc3)=Nc3ccccc3N2)cc1", "note": "(stereo not given)", "activation": "80.8% (active)"},
      {"smiles": "CC1Cc2ccccc2N1C(=O)CSc1nnc(C2CC2)n1C", "note": "(stereo not given)", "activation": "47.2% (active)"},
      {"smiles": "Cc1cccc(NC(=O)Nc2ccc3c(c2)OCO3)n1", "activation": "123% (active)"},
      {"smiles": "NNc1nc2c(Cl)cccc2s1", "activation": "57.5% (active)"},
      {"smiles": "COc1cccc(OC)c1C(=O)Nc1ccc(N2CCCCC2)cc1", "activation": "80.7% (active)"},
      {"smiles": "Cc1cc(N2CCOCC2)nc(-c2ccc(Br)cc2)n1", "activation": "60.3% (active)"},
      {"smiles": "O=C(N/N=C/c1c[nH]c2ccccc12)c1cc2ccccc2o1", "activation": "42.3% (inactive)"},
      {"smiles": "OCCNc1nc(Nc2ccc(Cl)c(Cl)c2)nc2ccccc12", "activation": "83.8% (active)"},
      {"smiles": "COCCNc1nc(-c2ccccc2)nc2c1oc1ccccc12", "activation": "121% (active)"},
      {"smiles": "CCCCC(=O)Nc1ccc(C(=O)Nc2cc(C(F)(F)F)ccc2Cl)cc1", "activation": "92.7% (active)"},
      {"smiles": "Cc1nnc(NC(=O)/C=C/c2ccco2)s1", "activation": "127% (active)"},
      {"smiles": "O=C(Nc1cc(S(=O)(=O)Nc2ccc(Cl)cc2)ccc1O)c1ccc(F)cc1F", "activation": "103% (active)"},
      {"smiles": "O=C(Nc1ccc(OC(F)(F)F)cc1)c1ccc2c(c1)no[n+]2[O-]", "activation": "127% (active)"},
      {"smiles": "Cn1c(SCC(=O)c2ccccc2)ncc(C(=O)Nc2ccc(F)cc2)c1=O", "activation": "120% (active)"},
      {"smiles": "CC(C)n1ncc2c(C(=O)Nc3ccc(CC#N)cc3)cc(C3CC3)nc21", "activation": "25.4% (inactive)"},
      {"smiles": "COc1cc2ccccc2cc1C(=O)Nc1ccc(N2CCOCC2)cc1", "activation": "118% (active)"},
      {"smiles": "O=C(Cn1cncn1)N/N=C/c1c2ccccc2cc2ccccc12", "activation": "73.7% (active)"},
      {"smiles": "CCN(CC)C(=O)Oc1ccc(Br)cc1C(=O)Nc1ccc(F)c(Cl)c1", "activation": "124% (active)"},
      {"smiles": "C/C(=N\\NC(=O)CNc1cccc2ccccc12)c1ccc(Br)s1", "activation": "79.5% (active)"},
      {"smiles": "Cc1nc2sc(C(=O)c3ccccc3)c(N)c2c2c1CCCC2", "activation": "97.5% (active)"},
      {"smiles": "Cn1cc(Cl)c(C(=O)NNC(=S)Nc2cccc(Cl)c2)n1", "activation": "75.4% (active)"},
      {"smiles": "O=C(N/N=C/c1ccco1)c1ccc(C(=O)N/N=C/c2ccco2)o1", "activation": "73.2% (active)"},
      {"smiles": "COc1cccc(-c2nc3cc(C)ccc3o2)c1", "activation": "47% (active)"},
      {"smiles": "COc1ccc2nc(Nc3nc(-c4ccncc4)cs3)sc2c1", "activation": "101% (active)"},
      {"smiles": "Cc1ccc(Cl)cc1NC(=O)C1CCCN(c2cnccn2)C1", "note": "(stereo not given)", "activation": "90.8% (active)"},
      {"smiles": "Clc1ccc(Nc2nc(-c3cccs3)cs2)nc1", "activation": "141% (active)"},
      {"smiles": "CCc1nc(Nc2ccc3nccnc3c2)c2oc3ccccc3c2n1", "activation": "120% (active)"}
    ]}
  ]
}
